# Compound activity: PubChem, Paczesny and Yang Labs, IUPUI and University of Michigan
# ST2 inh: IL1RL1 inhibition. 78,000 tested, 2.3% active. AID 1259354. AlphaLISA ST2-Fc/biotin-IL-33 interaction, 1 h. inhibition, % for hits at 17 µM. Q01638; in the data active means inhibition above about 30%
# Target sequence (Q01638 whole entry, looked up): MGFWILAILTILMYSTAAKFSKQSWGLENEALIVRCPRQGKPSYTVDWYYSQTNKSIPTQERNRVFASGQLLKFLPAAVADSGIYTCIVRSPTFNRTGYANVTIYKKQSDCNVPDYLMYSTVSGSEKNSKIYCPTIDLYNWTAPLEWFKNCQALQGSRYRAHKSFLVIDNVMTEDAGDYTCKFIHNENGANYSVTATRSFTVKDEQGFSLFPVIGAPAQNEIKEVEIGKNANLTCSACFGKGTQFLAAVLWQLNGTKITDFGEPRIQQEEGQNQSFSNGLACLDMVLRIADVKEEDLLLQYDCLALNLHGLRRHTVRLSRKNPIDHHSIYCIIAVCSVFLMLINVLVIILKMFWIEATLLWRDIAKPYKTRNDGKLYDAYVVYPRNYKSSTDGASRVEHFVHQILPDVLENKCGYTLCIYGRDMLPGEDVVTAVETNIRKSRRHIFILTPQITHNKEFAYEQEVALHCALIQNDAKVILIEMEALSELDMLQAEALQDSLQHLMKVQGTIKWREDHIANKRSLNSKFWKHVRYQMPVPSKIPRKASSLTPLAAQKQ
# Active calls of the source: *; i = inactive. Many of the other results were omitted from the sample, so hits are more common in it than they were.
SMILES,ST2 inh
CC(C)(C)C(=O)/C=C(N)\C=C\c1ccccc1,37%*
CC(=O)N1CCC(N2C[C@H](O)C[C@H]2c2nc(CS(=O)(=O)c3ccc(F)cc3)no2)CC1,i
Cc1ccc(C2C3=C(CCCC3=O)Nc3nc(SCc4ccccc4F)nn32)cc1 (stereo unspecified),i
Cc1c(Cl)c(C)c([N+](=O)[O-])c(O)c1C=Nc1cccc(C(=O)O)c1,i
CCc1ccc(CN2CCCC(CO)C2)cc1 (stereo unspecified),i
COC(=O)[C@@H](C)NC(=O)[C@H]1CN(C(=O)c2cccnc2)CCN1C(=O)c1cccs1,i
Cc1sc2ncnc(Nc3ccccc3Cl)c2c1C,i
Cc1ncc(CN2CCN(CC3CCCCC3)C(CCO)C2)s1 (stereo unspecified),i
CCOC(=O)c1ccc(NC(=O)c2ccc(=O)n(Cc3ccc(F)cc3)c2)cc1,i
CCOC(=O)Cn1c(=N)n(CC)c2ccccc21,i
CC1=C(C(=O)Nc2nc3ccccc3s2)C(c2ccccc2Cl)C2=C(CCCC2=O)N1 (stereo unspecified),i
O=C(CC1CCc2ccccc21)NCc1cccnc1N1CCOCC1 (stereo unspecified),i
COc1cc(N/C=C(/C#N)c2nc(-c3ccc(OC)c(OC)c3)cs2)c(OC)cc1Cl,40%*
CCCc1ccc(C(C)NC(=O)CN2CCN(c3cn[nH]c(=O)c3)CC2)cc1 (stereo unspecified),i
CN(C)CCN(C)Cc1ccc(Cl)cc1,i
O=C1/C(=C/c2ccccc2[N+](=O)[O-])Sc2ccccc21,31%*
O=C(Nc1ccccc1)N1Cc2[nH]cnc2C[C@H]1c1nc(-c2ccc3ccccc3c2)no1,38%*
N#CC1=C(N)N(c2ccccc2[N+](=O)[O-])C2=C(C(=O)CCC2)C1c1cccc([N+](=O)[O-])c1 (stereo unspecified),31%*
Cc1cc(N2C(=O)[C@@H]3[C@H](C2=O)[C@H]2C=C[C@@H]3C23CC3)c([N+](=O)[O-])cc1C,i
CCOc1ccc(C(=O)Nc2ccc(NC(C)=O)cc2)cc1Br,i
COc1cc(-c2ccc(C(C)N3CCOCC3)cc2)cc2cc(C(=O)O)oc12 (stereo unspecified),i
O=C(Nc1nc(-c2ccc(Cl)cc2)cs1)c1cccs1,i
CCc1nc(NC)nc(OC)n1,68%*
NC1(C(=O)O)CCN(Cc2ccccc2O)C1 (stereo unspecified),i
COc1ccc(/C=C2/OC(=O)c3c2cc(C)[nH]c3=O)cc1OC,i
SMILES,ST2 inh
COc1cccc(C(=O)Nc2ccc(Nc3nc(C)cc(Nc4ccccc4)n3)cc2)c1,i
COC(=O)c1cccc(C(=O)Oc2ccc(F)cc2)n1,i
CCNc1ccc(N)c(C)c1C,79%*
Cc1ccc(C)c(OCCCc2c(C)n[nH]c2C)c1,i
Cc1nn(CCCC(=O)Nc2sc3c(c2C(N)=O)CCCC3)c(C)c1[N+](=O)[O-],i
COc1ccccc1-c1ccc(C(=O)N2CCOC(C(F)(F)F)C2)cc1 (stereo unspecified),i
CCOC(=O)c1oc2ccccc2c1NC(=O)C1c2ccccc2Oc2ccccc21,i
Clc1ccccc1-n1ncnc1-c1ccc(Br)cc1,i
Cc1ccc(C2=C/C(=C\c3cccs3)C(=O)O2)cc1C,68%*
Cc1ccn2c(NC(=O)c3ccccc3F)c(-c3ccccc3)nc2c1,i
O=C(COc1ccc(Br)cc1)Nc1ccc(F)cc1,39%*
Cc1c(C(F)(F)F)nc(-c2ccc(CN(C)Cc3cnn(C)c3)cc2)[nH]c1=O,i
COc1ccc(N2CN=c3s/c(=C\c4cccc([N+](=O)[O-])c4)c(=O)n3C2)cc1,33%*
CN(C1CCCCC1)S(=O)(=O)c1ccc(N)cc1,i
O=C1OC(c2cccc([N+](=O)[O-])c2)=N/C1=C\c1cccc(I)c1,i
CC(C)c1ccc(NS(=O)(=O)c2ccc3[nH]c(=O)sc3c2)cc1,i
Cc1ccc(-c2ccc(/C=C3/NC(=O)NC3=O)o2)cc1[N+](=O)[O-],41%*
O=S(=O)(Nc1ccccc1Cl)c1cccc2cccnc12,i
CCn1c(=O)c(-c2ccc3ccccc3n2)cc2cc(Br)ccc21,36%*
CC1=NN(c2ccc(F)cc2)C(=O)/C1=C/c1ccc(N(C)C)cc1,i
Cc1ccc(S(=O)(=O)N2CCCC2)cc1,i
CN(CCc1cnn(C)c1)C(=O)c1ccc2oc(Cc3ccc(Cl)cc3)nc2c1,i
COc1cc(/C=C2\C(=O)N(c3ccc(Cl)c(C(=O)O)c3)N=C2C)cc(OC)c1OC,56%*
COc1cc(NC(=S)N[C@H]2CO[C@H]3[C@@H]2OC[C@@H]3Nc2nccc(C(C)(C)C)n2)cc(OC)c1,i
COc1ccc(NC(=O)C2CCN(S(=O)(=O)c3ccc(Cl)cc3)CC2)cc1OC,i
SMILES,ST2 inh
Cc1ccc(S(=O)(=O)c2ccc(-c3ccc([N+](=O)[O-])cc3)cc2)cc1,31%*
COc1ccc(OCc2ccccc2F)c(/C=C2\C(=O)NN(c3ccccc3)C2=O)c1,35%*
CC(=O)Nc1ccc(-c2nc3ccc(NC(C)=O)cc3[nH]2)cc1,i
CCCOc1ccc(-c2nc3s/c(=C\c4ccc(C)o4)c(=O)n3n2)cc1,i
c1ccc(N=c2scc(-c3ccccc3)n2Cc2cccnc2)cc1,41%*
COc1ccc(C(=O)/C=C(\C)c2ccc(OC)cc2)cc1,43%*
CCN(CC)C(=O)Cn1c(=O)n(CC2CCC(C(=O)N(CC)CC)CC2)c(=O)c2sccc21 (stereo unspecified),i
CSc1oc(-c2cccs2)nc1S(=O)(=O)c1ccc(Cl)cc1,i
CCN(CC)c1ccc(C=NS(=O)(=O)c2ccc(C)cc2)cc1,i
COc1ccc(CN2CC[C@H](c3nnc(C)o3)C2)cc1,i
COc1ccc(/C=C2/C=C(c3cc(OC)ccc3OC)OC2=O)c(OC)c1,40%*
COCCNC(=O)c1c[nH]c2ccc(S(=O)(=O)Nc3ccc(C)cc3C)cc2c1=O,i
Cc1cc(C)c(NC(=O)C(CC(C)C)N2C(=O)c3ccccc3C2=O)c(C)c1 (stereo unspecified),i
CC(C)C(C(=O)Nc1ccccc1Br)N1C(=O)c2ccccc2C1=O (stereo unspecified),i
OCc1ccc(-c2c(-c3ccccc3)ncn2Cc2ccc3c(c2)OCO3)o1,i
CCN(CC)C(=O)[C@@H](C)[C@@H]1CC[C@@]2(C)CC[C@H](NC(=O)c3cnccn3)[C@@H](C)[C@@H]2[C@H]1O,i
Nc1ccc(CCC(=O)O)cc1,i
CC(C)N1C(=O)S/C(=C\c2ccc(-c3cccc(C(=O)O)c3)o2)C1=O,i
CCOc1ccc2oc(C)c(C(=O)NC(C)c3n[nH]c(C)n3)c2c1 (stereo unspecified),i
CC(=O)Nc1ccc(S(=O)(=O)N[C@H]2C[C@@H](c3nc(-c4ccc5c(c4)OCO5)no3)N(C)C2)cc1,i
CC(=O)Nc1ccc2cccc(O)c2n1,i
CC12CCC3c4ccc(O)c(Br)c4CCC3C1CCC2O (stereo unspecified),i
CC1=C(C(N)=O)C(c2ccc(O)cc2)n2nc(SCc3ccccc3)nc2N1 (stereo unspecified),i
COc1ccc(-c2ncc(Cl)cn2)c2ccc(C)nc12,i
N#Cc1nc(COc2ccccc2Cl)oc1N1CCCCC1,65%*
O=C(c1cccc2c1NC(c1ccc(Cl)cc1Cl)C1CC=CC21)N1CCCC1 (stereo unspecified),i
COc1ccc(NC(=O)N2Cc3[nH]cnc3C[C@H]2c2nc(-c3cccc([N+](=O)[O-])c3)no2)cc1,i
c1coc(-c2nnc([C@H]3CCN(C4CCC4)C3)o2)c1,i
CC(C)c1nc(C(=O)N2CCCC3(CCNCC3)CC2)cs1,i
CC(=O)N1c2ccccc2N=C(c2ccccc2)CC1c1ccccc1 (stereo unspecified),i
